Screen size: about 5,500 compounds; about 2,000 (36%) were called active. About 18% were inconclusive and are not listed. Rule as the data show it: active = normalized growth mostly below about 0.91 (no sharp cut-off); inconclusive = no clear call, values can overlap the other calls; inactive = mostly above about 0.92. The list shows a part of the results.
Assay: chemical genetic growth profiling, strain panel (AID 1159580);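 also: tested at 20 µM; growth read once vehicle control cultures reached saturation at 30 °C; 1 = growth at the plate median or of vehicle wells; lower values mean less growth of the strain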
Conditions: growth OD

Measured: normalized growth

COc1ccc2c(c1OC)C(=O)OC2[C@H]1c2c(cc3c(c2OC)OCO3)CCN1C (stereo partly drawn)
inactive: S. cerevisiae deletion strains, locus YJR043C, strain POL32, active compounds read low 0.986 | S. cerevisiae deletion strains, locus YJR066W, strain TOR1, active compounds read low 0.973 | S. cerevisiae deletion strains, locus YKL009W, strain mrt4, active compounds read low 0.972 | S. cerevisiae deletion strains, locus YKL068W, active compounds read low 0.99 | S. cerevisiae deletion strains, locus YKL085W, strain MDH1 (second series), active compounds read low 0.991 | S. cerevisiae deletion strains, locus YKL085W, strain MDH1, active compounds read low 0.991 | S. cerevisiae deletion strains, locus YKL160W, strain elf1, active compounds read low 1.01 | S. cerevisiae deletion strains, locus YKL190W, strain CNB1, active compounds read low 0.995 | S. cerevisiae deletion strains, locus YKR001C, strain vps1, active compounds read low 0.985 | S. cerevisiae deletion strains, locus YKR026C, strain gcn3, active compounds read low 1 | S. cerevisiae deletion strains, locus YKR091W, strain srl3, active compounds read low 1.01 | S. cerevisiae deletion strains, locus YLL001W, strain dnm1, active compounds read low 0.973 | S. cerevisiae deletion strains, locus YLL026W, active compounds read low 1.01 | S. cerevisiae deletion strains, locus YLL041C, strain sdh2, active compounds read low 0.995 | S. cerevisiae deletion strains, locus YLR027C, strain aat2, active compounds read low 1.02 | S. cerevisiae deletion strains, locus YLR039C, strain RIC1, active compounds read low 0.997 | S. cerevisiae deletion strains, locus YLR058C, strain SHM2, active compounds read low 1.01 | S. cerevisiae deletion strains, locus YLR102C, strain apc9, active compounds read low 0.994 | S. cerevisiae deletion strains, locus YLR113W, strain HOG1, active compounds read low 0.966 | S. cerevisiae deletion strains, locus YLR221C, strain rsa3, active compounds read low 1 | S. cerevisiae deletion strains, locus YLR258W, strain gsy2, active compounds read low 1.02 | S. cerevisiae deletion strains, locus YLR262C, strain YPT6 (second series), active compounds read low 1.03 | S. cerevisiae deletion strains, locus YLR262C, strain YPT6, active compounds read low 1 | S. cerevisiae deletion strains, locus YLR268W, strain sec22, active compounds read low 0.948 | S. cerevisiae deletion strains, locus YLR320W, strain mms22, active compounds read low 0.975 | S. cerevisiae deletion strains, locus YLR330W, strain CHS5, active compounds read low 0.991 | S. cerevisiae deletion strains, locus YLR342W, strain FKS1 (second series), active compounds read low 1.01 | S. cerevisiae deletion strains, locus YLR342W, strain FKS1, active compounds read low 1.01 | S. cerevisiae deletion strains, locus YLR357W, strain rsc2, active compounds read low 0.997 | S. cerevisiae deletion strains, locus YLR370C, strain arc18, active compounds read low 1.02 | S. cerevisiae deletion strains, locus YLR371W, strain rom2, active compounds read low 0.98 | S. cerevisiae deletion strains, locus YLR384C, strain iki3, active compounds read low 1 | S. cerevisiae deletion strains, locus YLR418C, strain cdc73, active compounds read low 0.984 | S. cerevisiae deletion strains, locus YML016C, strain PPZ1, active compounds read low 1 | S. cerevisiae deletion strains, locus YML032C, strain rad52, active compounds read low 0.99 | S. cerevisiae deletion strains, locus YML120C, strain ndi1, active compounds read low 1.02 | S. cerevisiae deletion strains, locus YML124C, strain tub3, active compounds read low 0.989 | S. cerevisiae deletion strains, locus YMR058W, strain fet3, active compounds read low 1.01 | S. cerevisiae deletion strains, locus YMR078C, strain ctf18, active compounds read low 0.993 | S. cerevisiae deletion strains, locus YMR125W, strain sto1, active compounds read low 1.01 | S. cerevisiae deletion strains, locus YMR129W, active compounds read low 1.01 | S. cerevisiae deletion strains, locus YMR205C, strain PFK2, active compounds read low 0.981 | S. cerevisiae deletion strains, locus YMR223W, strain ubp8, active compounds read low 1.01 | S. cerevisiae deletion strains, locus YMR231W, strain pep5, active compounds read low 1.01 | S. cerevisiae deletion strains, locus YMR307W, strain GAS1, active compounds read low 1 | S. cerevisiae deletion strains, locus YNL067W, strain RPL9B, active compounds read low 0.993 | S. cerevisiae deletion strains, locus YNL071W, strain lat1, active compounds read low 1.02 | S. cerevisiae deletion strains, locus YNL153C, strain GIM3, active compounds read low 1.01 | S. cerevisiae deletion strains, locus YNL183C, strain NPR1, active compounds read low 0.951 | S. cerevisiae deletion strains, locus YNL209W, strain ssb2, active compounds read low 1 | S. cerevisiae deletion strains, locus YNL233W, strain BNI4, active compounds read low 0.999 | S. cerevisiae deletion strains, locus YNL248C, strain rpa49, active compounds read low 0.984 | S. cerevisiae deletion strains, locus YNL250W, strain rad50, active compounds read low 0.985 | S. cerevisiae deletion strains, locus YNL271C, strain bni1, active compounds read low 0.984 | S. cerevisiae deletion strains, locus YNL298W, strain CLA4, active compounds read low 0.992 | S. cerevisiae deletion strains, locus YNL307C, strain MCK1, active compounds read low 0.987 | S. cerevisiae deletion strains, locus YNL322C, strain KRE1 (second series), active compounds read low 1.02 | S. cerevisiae deletion strains, locus YNR049C, strain mso1, active compounds read low 1.01 | S. cerevisiae deletion strains, locus YNR052C, strain pop2, active compounds read low 0.978 | S. cerevisiae deletion strains, locus YOL006C, strain TOP1, active compounds read low 1.07 | S. cerevisiae deletion strains, locus YOL012C, strain htz1 0.809 | S. cerevisiae deletion strains, locus YOL147C, strain pex11, active compounds read low 0.987 | S. cerevisiae deletion strains, locus YOR001W, strain rrp6, active compounds read low 1.02 | S. cerevisiae deletion strains, locus YOR061W, strain CKA2, active compounds read low 1.01 | S. cerevisiae deletion strains, locus YOR069W, strain VPS5, active compounds read low 1 | S. cerevisiae deletion strains, locus YOR070C, strain gyp1, active compounds read low 0.996 | S. cerevisiae deletion strains, locus YOR080W, strain dia2, active compounds read low 1.04 | S. cerevisiae deletion strains, locus YOR083W, strain WHI5, active compounds read low 0.953 | S. cerevisiae deletion strains, locus YOR106W, strain vam3, active compounds read low 1.02 | S. cerevisiae deletion strains, locus YOR136W, strain idh2, active compounds read low 0.995 | S. cerevisiae deletion strains, locus YOR144C, strain elg1, active compounds read low 1 | S. cerevisiae deletion strains, locus YOR184W, strain ser1, active compounds read low 0.976 | S. cerevisiae deletion strains, locus YOR231W, strain MKK1, active compounds read low 0.985 | S. cerevisiae deletion strains, locus YOR265W, strain rbl2, active compounds read low 1.02 | S. cerevisiae deletion strains, locus YOR270C, strain vph1, active compounds read low 1.04 | S. cerevisiae deletion strains, locus YOR290C, strain snf2, active compounds read low 1.02 | S. cerevisiae deletion strains, locus YOR316C, strain cot1, active compounds read low 0.989 | S. cerevisiae deletion strains, locus YPL051W, strain arl3, active compounds read low 1.02 | S. cerevisiae deletion strains, locus YPL078C, strain atp4, active compounds read low 1 | S. cerevisiae deletion strains, locus YPL106C, strain sse1, active compounds read low 1.07 | S. cerevisiae deletion strains, locus YPL240C, strain hsp82, active compounds read low 1.01 | S. cerevisiae deletion strains, locus YPL256C, strain CLN2, active compounds read low 0.984 | S. cerevisiae deletion strains, locus YPR119W, strain clb2, active compounds read low 0.995 | S. cerevisiae deletion strains, locus YPR141C, strain kar3, active compounds read low 0.993 | S. cerevisiae deletion strains, locus YPR163C, strain tif3, active compounds read low 0.984 | S. cerevisiae deletion strains, locus YPR167C, strain met16, active compounds read low 0.986 | S. cerevisiae deletion strains, strain wtn01, active compounds read low 0.967 | S. cerevisiae strains, strain wild type, active compounds read low 1.01
